# Inconclusive results are not listed. Entries that show only a call come without a potency. Active and inactive are the calls of the source. Calls follow the shape of the dose curve; as a rule, active = well fitted cell-killing curve with a large enough effect; inconclusive = small, poorly fitted or top-dose-only effect; inactive = flat fitted curve, though single readings scatter.
# Test: Cell Viability - LYMP2-006 (AID 978); also: nearly all actives have a fitted effect of over 60% in size
# Conditions: LYMP2-006 lymphoblastoid cell viability, qHTS; series mostly up to 92.2 µM
# Text: NIH Chemical Genomics Center [NCGC]
# NIH Molecular Libraries Screening Centers Network [MLSCN]
# National Institutes of Environmental Health Sciences [NIEHS]
# National Toxicology Program [NTP]
# We have developed a 1536-well cell-based assay for quantitative high throughput screening (qHTS) against a number of cell lines to determine in vitro cytotoxicity of small molecules. This particular assay uses a human lymphoblastoid cell line (LYMP2-006) purchased from Coriell Institute for Medical Research.
# NCGC Assay Protocol Summary:
# The CellTiter-Glo luminescent cell viability assay (Promega) is a homogeneous method to measure the number of viable cells in culture. The end point readout of this assay is based on quantitation of intracellular ATP, an indicator of metabolic activity, using the luciferase reaction. Luciferase catalyzes the oxidation of beetle Luciferin to oxyluciferin and light in the presence of ATP. The luminescent signal is proportional to amount of ATP present.
# Using the CellTiter-Glo luminescent cell viability assay, the amount of cellular ATP was measured in the lymphoblastoid cell line with complete culture medium following compound treatment for 24 hours. The assay was performed in opaque white Kalypsys 1536-well plates. In the screen, tetraoctylammonium bromide was used as positive control. Library compounds were measured for their ability to cause acute toxicity in the cell line, as reflected by a decrease in intracellular ATP levels, in a concentration-dependent manner. […] AC50 values were determined from concentration-response data modeled with the standard Hill equation.
# qHTS protocol for CellTiter Glo lymphoblastoid cellular assay
# [Step] [Parameter] [Value] [Description]
# 1. Reagent; 5 uL; 2500 lymphoblastoid cells/well
# 2. Time; 5 hr; 37 C incubation
# 4. Controls; 23 nL; Tetraoctylammonium bromide 6.4pM to 92 uM
# 5. Time; 24 hr; 37 C incubation
# 6. Reagent; 5 uL; CellTiter Glo reagent
# 7. Time; 30 min; Room Temperature
# 8. Detection; Luminescence; Viewlux plate reader
# Keywords: cell viability, cytotoxicity, lymphoblastoid cell line, luminescence, NTPHTS, NTPHTS_NCGC, NIEHS, DSSTox, MLSMR, MLSCN, NIH Roadmap, qHTS, NCGC
# Potency is read from the fitted curve at half-maximal effect.
row,Structure (SMILES),Potency
1,Oc1cccc(Cl)c1,inactive
2,O=C(O)C(Cl)Br (stereo not given),inactive
3,CCC[N+](=O)[O-],inactive
4,C=CCCl,inactive
5,C=CC=O,inactive
6,S=c1[nH]c2ccccc2[nH]1,inactive
7,CC(C)(OOC(C)(C)c1ccccc1)c1ccccc1,inactive
8,O=[N+]([O-])c1ccc(O)c([N+](=O)[O-])c1,inactive
9,Nc1ccc(-c2ccc(N)cc2)cc1,inactive
10,CC(C)(Cl)Cl,inactive
11,CC(Cl)(Cl)Cl,inactive
12,C[N+](=O)[O-],inactive
13,C=C(Cl)CSC(=S)N(CC)CC,inactive
14,ClC(Cl)(Cl)C(Cl)(Cl)Cl,inactive
15,CCN(CC)CCO,inactive
16,N#CCCCCC#N,inactive
17,Clc1ccccc1,inactive
18,OCCOCCO,inactive
19,CC(C)[C@]12CC(=O)[C@H](C)[C@H]1C2,inactive
20,O=[N+]([O-])/C=C/c1ccccc1,39.8 µM (active)

row,Structure (SMILES),Potency
1,Cc1ccc([N+](=O)[O-])cc1,inactive
2,CN=C=O,inactive
3,CCOS(C)(=O)=O,inactive
4,Nc1ccc(Cc2ccc(N)cc2)cc1,inactive
5,Clc1ccc(C(Cl)(Cl)Cl)c(Cl)c1,inactive
6,CCCBr,inactive
7,ClCCCCl,inactive
8,CC(C)OS(C)(=O)=O,inactive
9,ClC(Cl)C(Cl)Cl,inactive
10,CCOC(=O)CBr,inactive
11,Cc1ccc2c(C)cccc2c1,inactive
12,[O-][Cl+]O,inactive
13,CCC(Cl)[N+](=O)[O-] (stereo not given),inactive
14,O=C(O)c1cc(Cl)ccc1Cl,inactive
15,Clc1ccc(C(c2ccccc2Cl)C(Cl)(Cl)Cl)cc1 (stereo not given),inactive
16,O=C(Cl)c1ccccc1F,inactive
17,C=CCCC#N,inactive
18,CC(C)C#N,inactive
19,Cc1ccc(N=C=O)cc1N=C=O,inactive
20,Nc1ccc(Cc2ccc(N)c(Cl)c2)cc1Cl,inactive

# From PubChem BioAssay (NCATS)
